# Screening results deposited in PubChem by The Scripps Research Institute Molecular Screening Center.
# hgDAF12 agonist: H. glycines DAF-12 receptor agonists, primary screen, cell-based, luminescence, HEK293, GAL4 fusion, UAS-luciferase; Nuclear hormone receptor DAF-12 (Heterodera glycines), GAL4 fusion; activation, % at 6.8 µM; actives 1.8% (n = 370,000); HEK293 GAL4-hgDAF12 UAS-luciferase reporter, agonist luminescence; normalized to butyrate control;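 active means activation above a cutoff set at the mean of all screened compounds plus 3 SD, cut at about 10% in these data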;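 further: 0% = DMSO wells and 100% = sodium butyrate wells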
# DAX1 inh-1: DAX1 (NR0B1) inhibitors on StAR promoter, primary screen, cell-based, luminescence, SF-1 (NR5A1), full-length DAX-1 | AID 652010, 2013 | inhibition, % at 6.8 µM | HEK293T StAR-luciferase reporter, SF-1/DAX-1 repression relief | actives 1.1% (n = 370,000);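 active means inhibition above the mean over all tested compounds plus 3 SD, cut at about 3.6% in these data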;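 further: 0% = DAX-1 cells with DMSO and 100% = cells lacking DAX-1 with DMSO; higher inhibition means more luminescence from relief of DAX-1 repression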
# hcDAF-12 act: H. contortus DAF-12 nuclear receptor activators, primary screen, cell-based, luminescence, HEK293, lit1-tk-luc reporter | HEK293 hcDAF-12 lit1-tk-luc reporter; 0% DMSO, 100% Δ7-dafachronic acid | activation, % at 6.8 µM | actives 1.4% (n = 370,000) | AID 652067, 2013;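 active means activation above the mean of all tested compounds plus 3 SD, cut at about 5.5% in these data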;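 further: 100% = response to 3 µM Δ7-dafachronic acid high control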
# DAX1 inh-2: DAX1 (NR0B1) inhibitors, primary screen, cell-based, HEK293, Gal4-DAX1, luciferase luminescence | actives 0.99% (n = 340,000) | inhibition, % at 6.75 µM | HEK293 Gal4-DAX1 luciferase reporter;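 active means inhibition above the mean over all tested compounds plus 3 SD, cut at about 4.2% in these data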;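 further: 0% = DAX1-transfected cells with DMSO and 100% = empty-vector control cells with DMSO; inhibition shows as a rise in luminescence from relieved DAX1 repression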
# Target sequence (P51843 207-470 limits assumed): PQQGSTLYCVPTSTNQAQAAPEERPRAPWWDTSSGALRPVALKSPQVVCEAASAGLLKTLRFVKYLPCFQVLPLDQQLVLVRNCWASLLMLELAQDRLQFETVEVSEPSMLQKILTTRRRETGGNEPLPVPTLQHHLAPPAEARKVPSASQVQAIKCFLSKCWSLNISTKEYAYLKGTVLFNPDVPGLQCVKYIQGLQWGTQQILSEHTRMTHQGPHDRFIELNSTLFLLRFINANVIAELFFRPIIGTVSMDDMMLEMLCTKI
# ssDAF-12 act: S. stercoralis DAF-12 nuclear receptor activators, primary screen, cell-based, luminescence, HEK293, GRIP1 co-expression, lit1-tk-luc; Nuclear hormone receptor DAF-12 (Strongyloides stercoralis); HEK293 ssDAF-12/GRIP1 lit1-tk-luc reporter; % of 3 µM dafachronic acid response; activation, % at 6.8 µM; actives 1% (n = 370,000); AID 652126, 2013;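 active means activation above the mean over all tested compounds plus 3 SD, cut at about 0.9% in these data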;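 further: 0% = DMSO-only wells and 100% = 3 µM delta7-dafachronic acid wells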
# Starred values were filed as active, the others as inactive; nt = not tested or not shown. This is a sample that favours compounds with a hit; in the whole collection about 4.1% have one here.
SMILES,hgDAF12 agonist,DAX1 inh-1,hcDAF-12 act,DAX1 inh-2,ssDAF-12 act
Cc1ccc(N2C(=O)N(CC(=O)Nc3ccc(C)cc3[N+](=O)[O-])C(=O)C2C)cc1 (stereo not given),2,3.6*,0,1,-1
O=C(Nc1cccc(NC(=O)c2ccc(Cl)cc2)n1)c1ccc(Cl)cc1,1,0,0,1,-1
COc1ccccc1-n1cc(-c2ccc(Cl)cc2)[nH]c1=O,-1,0,6.4*,0,-1
O=C(NNC(=S)Nc1ccc(Br)cc1)c1ccccc1Br,6,0,2,0,0
Cc1[nH]n(-c2ccccc2)c(=O)c1C=NC1CCCCC1,4,0,1,0,-2
O=C(NCc1ccccc1)c1nc2ccccc2s1,2,-1,1,1,-2
O=C(C(c1ccccc1)c1ccccc1)N(Cc1ccco1)C1CCS(=O)(=O)C1 (stereo not given),-4,0,-2,1,-1
Clc1cccc(CN2CCCCCC2)c1,1,0,-2,-1,-1
Fc1cccc(NCc2cn3ccccc3n2)c1,11*,4,4,1,1
CC(=O)c1cc(-c2ccc(Oc3ccccc3)cc2)c(=O)n2c1CCC2,-6,-1,-1,nt,-2
COC(=O)[C@]12C[C@H](CC(=O)NCc3cccc(C(F)(F)F)c3)C(=O)N(Cc3ccco3)C1=C[C@H](C(C)C)O[C@@H]2C1CC1,-4,0,-3,nt,-1
COc1ccccc1CNC(=O)CSc1ccsc1[N+](=O)[O-],11*,2,0,2,0
CN(C)S(=O)(=O)c1cccc(NC(=O)/C=C/c2ccccc2[N+](=O)[O-])c1,2,0,1,0,-1
Cc1cc(C)n2nc(S(=O)(=O)N(C)Cc3ccccc3)nc2n1,-1,0,-1,2,-2
C/C(=N\NC(=O)c1cccc(O)c1)c1cccc(NC(=O)c2ccc(F)cc2)c1,6,4.3*,0,2,1
CCCCN(C(=O)CCN1C(=O)C2CC=CCC2C1=O)c1c(N)n(CCCC)c(=O)[nH]c1=O (stereo not given),2,0,-1,4.3*,-1
C=CCNc1nc2cc(-c3ccccc3OC)sc2c(=O)n1C,11*,0,2,nt,0
Cc1ccc(C(=O)Nc2nnc(NC(=S)Nc3ccccc3)s2)cc1,3,0,2,-1,-1
O=C(NCc1ccccn1)c1ccc(NC(=O)c2ccco2)cc1,-1,1,-2,1,1.3*
COc1cc(C(=O)N/N=C/c2ccc(OC(=O)c3ccccc3)c(OC)c2)ccc1O,4,-1,0,0,-1
CSC(=Cc1ccc(C(=O)c2ccc(C)cc2)n1C)S(C)=O (stereo not given),0,-1,-1,nt,0
O=C(Nc1ccccc1)N1CCC(=S)Nc2ccccc21,-2,0,1,-1,-2
CC(=O)Nc1cc(C)c2nc(NC(C)=O)sc2c1,1,1,0,8.3*,-1
CCCc1cc(C(=O)NCc2cccnc2)no1,3,0,5.8*,1,-1
CNC(=S)NNC(=O)c1sccc1C,-2,0,0,-1,-1
SMILES,hgDAF12 agonist,DAX1 inh-1,hcDAF-12 act,DAX1 inh-2,ssDAF-12 act
Cc1cc(N/N=C/c2ccncc2)nc2ccccc12,4,3.9*,3,3,-1
CCOC(=O)CC[C@@H]1CC[C@]2(CCCN(C(=O)C3CCCCC3)C2)O1,-3,0,1,nt,-1
O=C(Nc1cnc2ccccc2c1)c1cccc(-n2cnnn2)c1,9,1,6.3*,3,0
COc1ccc(C=NNC(=O)c2ccncc2)cc1,3,1,0,nt,-1
COc1ccc(CNC(=O)[C@H](C)NC(=O)C2CCN(C(=O)[C@@H](N)Cc3ccccc3)CC2)cc1,6,1,-1,6.1*,-1
COc1ccc(C2CC(=O)c3c(O)cc(O)cc3O2)cc1O (stereo not given),9,4,0,4.8*,-1
